Lassa entry = blocks Lassa virus binding or cell entry; Lassa virus pseudotyped entry inhibition, cell-based qHTS; Potency, µM (doses to about 49.2 µM), for inactives: top-dose activity change, negative = inhibition, actives largely listed as inhibitors; 18,000 tested, 4.1% active; AID 720533
MARV entry inh = blocks Marburg virus binding or cell entry. Marburg virus pseudotype entry/binding inhibition, cell-based. Potency, µM (doses to about 49.2 µM), for inactives: top-dose activity change, negative = inhibition, usual class: inhibitors. 18,000 tested, 6.5% active. AID 720532
Active calls of the source: *; u = inconclusive; x = no result given; ! = repeats disagree; [ ] = remark or other dose. Hits are enriched below; roughly 7.1% of the tested compounds scored in any of these assays. Calls come from the whole dose curve; tested in HEK293 cells. % is set by controls: 0 for no effect and ±100 for the full control effect; potency is the fitted concentration of half-maximal effect.

SMILES	Lassa entry	MARV entry inh
C[C@H](N)[C@H](O)c1cccc(O)c1	-2.7%[17.8 µM]	1.4%[17.8 µM]
O=c1c2ccccc2[se]n1-c1ccccc1	25.1µM*!	22.4µM*!
c1ccc(CCc2nc(-c3ccccc3)oc2NC2CCCCC2)cc1	-13.4%[8.59 µM]	-13.2%[8.59 µM]
COc1cc2ncnc(Nc3cccc(Br)c3)c2cc1OC	-19.6%	3.0%
Cc1c(C(=O)N2CC3CCC2C3)sc2ncnc(NCCc3c[nH]c4ccccc34)c12 (stereo not given)	u	-20.9%
CC(CCC(=O)OC[C@H]1O[C@H](C#Cc2ccccc2)C=C[C@H]1Oc1ccc(C)cc1)=NO[C@H](C)c1cn([C@H](CO)Cc2ccccc2)nn1	x	2.3%[8.59 µM]
COc1cc(OC)c2c(-c3cccc(-c4ccc(CO)cc4)c3)cc(=O)oc2c1	u	1µM*
CN1Cc2ccccc2[C@@H]2c3cccc4[nH]cc(c34)C[C@H]21	10µM*	8.91µM*
CCCNC(=O)OC[C@H]1O[C@H](CCON=C(C)CCN2CCCCc3nc(C)c(C)cc32)C=C[C@H]1Oc1ccc(OC)cc1	-21.5%[8.59 µM]	-26.3%[8.59 µM]
OC1C=C2CCN3Cc4cc5c(cc4C(C1O)C23)OCO5 (stereo not given)	-28.0%	12.6µM*
CC1=C[C@@H]2c3cccc4[nH]cc(c34)C[C@H]2N(C)C1	-14.4%	6.9%
COC(=O)c1ccc(CN2CCC3(CCC(CNC(=O)c4ccccc4)O3)CC2)cc1 (stereo not given)	-8.8%	7.1%
CCCCC/C=C\C/C=C\C/C=C\C/C=C\CCCC(=O)NCCO	2.7%	8.6%
CC[C@@H]1OC(=O)[C@@H](C)[C@H](O[C@H]2C[C@@](C)(OC)[C@@H](O)[C@H](C)O2)C(C)[C@H](O[C@H]2O[C@@H](C)C[C@@H](N(C)C)[C@@H]2O)[C@@](C)(O)C[C@H](C)C(=O)[C@@H](C)[C@H](O)[C@@]1(C)O (stereo not given in full)	0.3%	u
COc1cc(N2CCN(C(C)C)CC2)ccc1Nc1nc(Nc2cccc(F)c2C(=O)O)c2cc[nH]c2n1	-3.9%	-20.7%
C[C@@H]1[C@@H](c2ccccc2)Oc2c(Cl)cccc2S(=O)(=O)N1Cc1ccc(F)cc1F	3.5%	8.1%
N#Cc1ccc2c(c1)C[C@]1(CCCCN3C(=O)c4ccccc4C3=O)Oc3c(c(=O)oc4ccccc34)[C@H]2O1	10.1%[8.59 µM]	u
CCN(CC)Cc1cc(Nc2ccnc3cc(Cl)ccc23)ccc1O	u	5.01µM*
C#CCCCON=C1C[C@@H](O)[C@H](O)[C@H]2[C@@H]3C(=O)N(c4ccc(F)cc4F)C(=O)[C@@H]3CC[C@@H]12	16.6%[8.59 µM]	-8.0%[8.59 µM]
CC1=C[C@@H](COCc2ccccc2)O[C@@]2(C1)C(=O)N(Cc1ccc(Br)cc1)c1ccccc12	-10.0%[8.59 µM]	3.7%[8.59 µM]
CC(C)C[C@H](NC(=O)[C@@H](O)[C@H](N)Cc1ccccc1)C(=O)O	u	-10.0%
COc1cc2c(cc1OC)-c1cc(=Nc3c(C)cc(C)cc3C)n(C)c(=O)n1CC2	11.2µM*	12.6µM*
C=C1C(=O)O[C@@H]2[C@H]3O[C@]3(C)CC/C=C(\C)CC[C@@H]12	4.47µM*	3.98µM*
CC=CCCN1C=C(C(=O)OCC)C(c2ccccc2)NC1=O (stereo not given)	-1.9%[8.59 µM]	41.2%[8.59 µM]
COc1cc(NC(C)CCCN)c2ncccc2c1 (stereo not given)	7.2%	u
SMILES	Lassa entry	MARV entry inh
C[C@@H]1[C@@H]2Cc3ccc(O)cc3[C@@]1(C)CCN2CCc1ccccc1	u	20µM*
CCCCN(CCCC)CCCOC(=O)c1ccc(N)cc1	u	22.4µM*!
Cc1ccccc1-n1c(C)nc2ccccc2c1=O	u	8.4%
C[C@H]1[C@H](O)[C@@H](N=[N+]=[N-])CCO[C@H]1c1ccccc1	-5.8%[8.59 µM]	-11.7%[8.59 µM]
CC=Cc1cc2ccccc2c2c(C(=O)OC)c(C(=O)OC)c(C(=O)OC(C)(C)C)n12	-15.2%[8.59 µM]	u
CCCCCCC[N+](CC)(CC)CCCCc1ccc(Cl)cc1	5.01µM*	u
COc1cc(OC)c2c(-c3ccccc3)cc(=O)oc2c1C(CCN1CCOCC1)c1ccc(N(C)C)cc1 (stereo not given)	u	10µM*
COC(=O)C1=C(C(=O)OC)[C@@H]2N(CC=C(C)C)c3ccccc3[C@@]23CCC(=O)N(Cc2cccc(C(F)(F)F)c2)C3=N1	2.4%[8.59 µM]	-27.9%[8.59 µM]
CC1=C(C(=O)Nc2ccc3n[nH]c(C)c3c2)C(c2ccc(C(F)(F)F)cc2)CC(=O)N1 (stereo not given)	0.8%	u
CN1CCN(c2ncnc3ccc(-c4ccccc4C#N)cc23)CC1	-14.1%	-23.3%
CCN1C(=NCc2ccc3c(c2)OCO3)N[C@@H](c2ccccc2)[C@H](C(=O)OC)[C@H]1C	-11.4%[8.59 µM]	u
COc1ccc2ccccc2c1CN1CCC2(CCC(CNC(=O)c3ccccc3)O2)CC1 (stereo not given)	-10.7%	12.6µM*
COC(=O)C1=C(C)N(Cc2ccccc2)C(=S)NC1c1cccc(F)c1 (stereo not given)	0.9%[8.59 µM]	48.3%[8.59 µM]
O=C(OCc1cn([C@H]2C[C@H](c3ccc(Cl)cc3)N(Cc3cccs3)C[C@H]2O)nn1)c1ccccc1	-23.4%	u
COc1ccc(C(OCCN2CCC[C@@H](C(=O)O)C2)(c2ccc(OC)cc2)c2ccc(OC)cc2)cc1	6.31µM*	-20.8%
COc1cc(C)c(Cc2cnc(N)nc2N)cc1OC	-11.4%	24.5%
Nc1ccc(S(=O)(=O)Nc2ccccc2)cc1	-14.3%	6.3%
CC(C)N(CCC(=O)c1ccc2ccccc2c1)Cc1ccccc1	31.6µM*	u
COC(=O)C1=C(C(=O)OC)[C@@H]2N(Cc3ccccc3)c3ccccc3[C@@]23C[C@@H](CO)N(C(=O)CC(C)C)C3=N1	-0.6%[8.59 µM]	-37.7%[8.59 µM]
CC(C)COCC(CN(Cc1ccccc1)c1ccccc1)N1CCCC1 (stereo not given)	14.1µM*!	6.31µM*
CNC(C)CCC=C(C)C (stereo not given)	-10.2%	u
Fc1ccc([C@H]2CCNC[C@H]2COc2ccc3c(c2)OCO3)cc1	u	11.2µM*
CC(=O)O.CC(=O)O.[Cd]	7.94µM*	2.82µM*
C=CCNC1=C2C[C@@H](C)C[C@H](OC)[C@H](O)[C@@H](C)/C=C(\C)[C@H](OC(N)=O)[C@@H](OC)/C=C\C=C(/C)C(=O)NC(=CC1=O)C2=O	3.55µM*!	u
Nc1ccn([C@@H]2O[C@H](CO)[C@@H](O)[C@H]2O)c(=O)n1	-5.5%	7.5%
